# From PubChem
# The list is not random: actives were taken first. Their share in the collection is about 1.2%.
# RGS8-Gao reg = modulates binding of RGS8 to human Galphao; multiplexed bead flow cytometry; actives lie on both sides; response (percent of control binding), % at 10 µM; 220,000 tested, 0.34% active; in the data active = response below about 60% or above about 140%; inactive = in between;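 note: Galphao activated as the GDP aluminium fluoride complex binding bead-coupled RGS8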
# Target sequence (P09471 whole entry, looked up): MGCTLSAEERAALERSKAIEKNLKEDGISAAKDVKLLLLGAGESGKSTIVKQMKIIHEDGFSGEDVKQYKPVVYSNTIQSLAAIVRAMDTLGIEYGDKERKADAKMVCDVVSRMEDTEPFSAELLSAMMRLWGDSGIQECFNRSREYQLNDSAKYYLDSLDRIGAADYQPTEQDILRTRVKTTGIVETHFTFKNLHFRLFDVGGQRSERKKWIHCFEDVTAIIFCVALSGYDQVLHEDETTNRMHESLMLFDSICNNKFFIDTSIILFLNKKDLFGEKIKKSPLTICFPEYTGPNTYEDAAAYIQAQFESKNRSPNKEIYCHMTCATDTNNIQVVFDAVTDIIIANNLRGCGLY
# RGS4-Gao reg = modulates binding of RGS4 to human Galphao. binding response (% of control), % at 10 µM. 220,000 tested, 0.33% active. P09471. AID 1415. Multiplexed bead flow cytometry; actives lie on both sides; in the data active = binding response below about 49% or above about 150%; inactive = in between;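 note: fluorescent Galphao activated with aluminum fluoride binding bead-coupled RGS4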
# RGS16-Gao HTS = modulates binding between human RGS16 and Galphao; binding response (% of control), % at 10 µM; bead-based flow cytometry RGS16-Galphao binding, fluorescence; actives lie on both sides; 220,000 tested, 0.38% active;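 note: Galphao activated by GDP with aluminum fluoride before binding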
# Target sequence (O15492 whole entry, looked up): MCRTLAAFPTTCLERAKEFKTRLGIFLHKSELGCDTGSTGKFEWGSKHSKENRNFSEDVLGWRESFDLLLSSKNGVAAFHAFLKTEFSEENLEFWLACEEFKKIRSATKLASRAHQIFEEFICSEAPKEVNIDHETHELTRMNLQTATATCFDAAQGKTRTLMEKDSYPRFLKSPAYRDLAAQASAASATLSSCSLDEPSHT
# Target sequence (P09471 whole entry, looked up): as the sequence (P09471 whole entry, looked up) above
# RGS7-Gao = regulators of human RGS7-Galphao interaction. 220,000 tested, 0.35% active. P09471. Multiplexed bead flow cytometry, RGS7-Galphao binding; actives lie on both sides. binding response (% of control), % at 10 µM; in the data active = binding response below about 49% or above about 150%; inconclusive = no clear call, values can overlap the other calls; inactive = in between;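 note: fluorescent Galphao held in activated GDP-AlF4 state binding bead-coupled RGS7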
# Avidin bead fluor = avidin bead compound fluorescence profile. Avidin beads, compound fluorescence 488/530 nm, flow cytometry; hits give high values. 220,000 tested, 0.38% active. AID 1775. fluorescence (KMESF) at 10 µM; in the data active = fluorescence above about 47
# GSH bead fluor = GSH bead compound fluorescence profile | 190,000 tested, 0.25% active | fluorescence (KMESF) at 10 µM | GSH beads flow cytometry, compound fluorescence 488/530 nm; hits give high values; in the data active = fluorescence above about 89;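 note: glutathione beads carrying GST-tagged Bcl family fusion proteins plus one bare bead set; values are compound well signal with DMSO vehicle wells as background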
# RGS4-Gao HTS = RGS4-Galphao interaction regulator (human). shares compounds with RGS16-Gao HTS. multiplexed bead flow cytometry, RGS–Galpha-o binding. RGS4–Galpha-o binding response, % at 10 µM. 1,600 tested, 99% active. AID 1504;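 note: fluorescently labeled Galpha-o bound to GDP with aluminium fluoride binding biotinylated RGS beads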
# Avidin counter = interferes with biotinylated probe binding to avidin beads | shares compounds with RGS16-Gao HTS | streptavidin beads, fluorescein-biotin binding, flow cytometry | inhibition, % at 10 µM | 1,700 tested, under 10 active;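 active = inhibition above 50%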;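 note: median green fluorescence of gated singlet beads compared with DMSO control wells; 0% = DMSO wells and 100% = complete loss of bead fluorescence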
# RGS8-Gao single = confirmation of regulators of human RGS8-Galphao interaction; shares compounds with RGS16-Gao HTS; binding response (% of control), % at 10 µM; 1,700 tested, 3% active; bead-based flow cytometry RGS8-Galphao binding, fluorescence; actives lie on both sides; in the data active = binding response below about 72% or above about 130%; inactive = in between;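 note: Galphao activated as GDP AlF4 complex before binding bead RGS8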
# RGS7-Gao confirm = confirmation of regulators of human RGS7-Galphao interaction; shares compounds with RGS16-Gao HTS; bead-based flow cytometry RGS7-Galphao binding; actives lie on both sides; response (percent of control binding), % at 10 µM; 1,700 tested, 7.8% active; in the data active = response below about 75% or above about 130%; inactive = in between;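 note: fluorescent Galphao activated with GDP and aluminum fluoride binding bead-coupled RGS7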
# RGS16-Gao single = RGS16-Galphao interaction regulation, single point confirmation | response (% of control binding), % at 10 µM | 1,700 tested, 4% active | shares compounds with RGS16-Gao HTS | bead-based flow cytometry, RGS16-Galphao binding; actives lie on both sides | AID 1838; in the data active = response below about 74% or above about 130%; inactive = in between;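 note: Galphao activated as the GDP aluminium fluoride complex binding bead-coupled RGS16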
# RGS4-Gao confirm = RGS4-Galphao interaction regulation, single point confirmation. RGS4-Galphao binding, multiplexed bead flow cytometry; actives lie on both sides. 1,700 tested, 4% active. shares compounds with RGS16-Gao HTS. binding response (% of control), % at 10 µM; in the data active = binding response below about 74% or above about 130%; inactive = in between
# RGS19-Gao single = RGS19-Galphao interaction regulation, single point confirmation | 1,700 tested, 5% active | shares compounds with RGS16-Gao HTS | bead-based flow cytometry RGS19-Galphao binding; actives lie on both sides | response (percent of control binding), % at 10 µM | AID 1841; in the data active = response below about 50% or above about 160%; inactive = in between;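 note: 100% = no compound control and 0% = blank background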
# The depositor's hits bear a star; i = inactive; ? = inconclusive; . = not tested or not shown; [ ] = remark or other dose. Unless noted, the rule behind the calls is not given here.
SMILES,RGS8-Gao reg,RGS4-Gao reg,RGS16-Gao HTS,RGS7-Gao,Avidin bead fluor,GSH bead fluor,Avidin counter,RGS8-Gao single,RGS7-Gao confirm,RGS16-Gao single,RGS4-Gao confirm,RGS19-Gao single,others
CCOC(=O)c1cc(-c2ccc(C#N)cc2)nc2c1c(C)nn2CCC#N,100.0,98.8,92.8,103.8,7,13,.,.,.,.,.,.,
CCOC(=O)c1cc2sc(C)cc2n1CC(=O)N1CCN(C(=O)c2ccco2)CC1,102.1,98.9,99.8,101.3,32,14,.,.,.,.,.,.,
CCCNC(=O)COC(=O)c1ccccc1C(=O)N(C)C1CCCCC1,100.8,102.0,102.0,98.5,12,13,.,.,.,.,.,.,
O=C(O)CCCN1C(=O)/C(=C/c2ccncc2)SC1=S,104.4,151.3*[activator],136.9,?,40,.,-0.8,99.1,97.7,98.6,98.9,100.7,
CC(C)N1CCC(=NNC(=O)c2ccc(Br)o2)CC1,97.8,96.9,92.1,97.3,8,34,.,.,.,.,.,.,
COC(=O)CN1C(=S)N(c2ccc(F)cc2)C(=O)C1CC(=O)Nc1ccccc1 (stereo not drawn),100.4,101.2,99.8,?,10,15,.,.,.,.,.,.,
CCCCOC(=O)c1ccc(NC(=O)c2ccccc2OC)cc1,69.8,77.4,18.5*,79.1,2,7,0.8,102.3,105.9,102.4,104.1,101.8,RGS4-Gao HTS=77.4*
CCCOC(=O)c1ccc(NC(=O)c2ccccc2OC)cc1,99.4,104.0,102.7,103.0,13,70,.,.,.,.,.,.,
CCNC(=O)NC(=O)CSc1ccc(NC(C)=O)cc1,72.5,46.9*,57.7,54.4,13,12,-0.4,110.4,113.1,114.1,108.5,121.0,
CCOC(=O)N1CN(C(=O)OCC)CN(C(=O)OCC)C1,5.2*,-37.6*,-22.4*,?,-2,.,-1.1,88.7,74.1*,81.8,83.1,68.8,
Cc1cc(S(=O)(=O)N2CCN(c3ccccc3C)CC2)ccc1F,104.1,101.8,105.9,102.4,5,23,.,.,.,.,.,.,
CCOC(=O)c1ccc(NCn2c(=O)oc3ccccc32)cc1,87.8,96.8,-14.5*,91.7,10,22,-1.7,100.4,98.8,97.5,101.6,102.3,RGS4-Gao HTS=96.8*
CN1CCN(C(c2cccc(C(F)(F)F)c2)c2nnnn2Cc2ccccc2)CC1 (stereo not drawn),143.9*[activator],125.5,348.4,119.7,5,44,1.1,100.2,99.6,102.1,101.2,105.2,RGS4-Gao HTS=125.5*
NC(=O)CSc1nnc(Cn2c(=O)sc3ccccc32)n1-c1cccc(Cl)c1,99.8,102.6,99.5,96.9,10,24,.,.,.,.,.,.,
O=C(N/N=C/c1ccc(N2CCOCC2)o1)c1cccc([N+](=O)[O-])c1,63.4,87.0,17.9*,86.6,2,10,0.2,96.9,91.9,96.6,95.8,68.6,RGS4-Gao HTS=87.0*
COc1ccc(CCNC(=O)CSc2nnnn2-c2ccccc2OC)cc1OC,93.5,96.3,63.9,99.0,6,19,.,.,.,.,.,.,
CCCc1c(O)nc(SCc2ccccc2)[nH]c1=O,99.3,101.9,101.0,102.7,13,47,.,.,.,.,.,.,
Cc1nn2c(-c3ccccn3)ccnc2c1Br,103.6,103.3,102.4,106.2,9,17,.,.,.,.,.,.,
O=C(Nc1cccc(F)c1)C1CCN(C(=O)c2ccc(Cl)cc2)CC1,69.7,74.5,18.0*,83.0,2,7,-1.7,99.9,97.9,98.4,97.6,107.9,RGS4-Gao HTS=74.5*
O=C(Cn1cc([N+](=O)[O-])cn1)Nc1ccn(Cc2c(F)c(F)cc(F)c2F)n1,98.8,97.1,96.8,95.6,3,17,.,.,.,.,.,.,
Cc1cc(C)c(S(=O)(=O)n2ccc3ccccc32)c(C)c1,101.5,97.8,92.6,106.8,17,5,.,.,.,.,.,.,
CCc1nc2ccccc2c(=O)n1NC(=O)c1c(O)c2ccccc2n(CC)c1=O,98.5,104.4,101.0,101.1,11,17,.,.,.,.,.,.,
Cc1ccc(NS(=O)(=O)c2ccc(OCC(=O)NCc3cccnc3)cc2)cc1,69.0,89.2,23.3*,88.4,1,13,0.9,98.2,93.9,99.7,95.6,94.6,RGS4-Gao HTS=89.2*
O=C(CCn1c(=S)oc2ccccc21)Nc1cccc(O)c1,14.6*,22.2*,12.2*,9.9*,0,16,0.3,98.9,101.6,97.2,99.0,103.9,
Cc1c(C(=O)N/N=C/c2ccc(N(C)C)cc2)[nH]c2ccc(Cl)cc12,65.8,94.0,22.7*,95.0,4,9,-0.6,97.7,94.7,99.0,99.6,82.1,RGS4-Gao HTS=94.0*
SMILES,RGS8-Gao reg,RGS4-Gao reg,RGS16-Gao HTS,RGS7-Gao,Avidin bead fluor,GSH bead fluor,Avidin counter,RGS8-Gao single,RGS7-Gao confirm,RGS16-Gao single,RGS4-Gao confirm,RGS19-Gao single,others
O=C1C2C3c4ccccc4C(c4ccccc43)C2C(=O)N1c1cccnc1 (stereo not drawn),72.6,88.0,24.4*,85.5,7,11,0.2,99.9,101.8,102.3,102.4,97.1,RGS4-Gao HTS=88.0*
CC1S/C(=N/N=C/c2ccco2)N(Cc2ccc(F)cc2)C1=O (stereo not drawn),97.9,99.5,99.6,?,5,.,.,.,.,.,.,.,
COc1ccc2c(C)cc(SCc3c(C)noc3C)nc2c1,153.6*[activator],113.9,345.2,116.8,18,27,.,.,.,.,.,.,RGS4-Gao HTS=113.9*
COC(=O)c1ccc(Oc2ccc3nnc(C)n3n2)cc1,141.8*[activator],122.3,388.7,116.1,6,64,-0.8,100.0,94.3,96.6,99.3,94.9,RGS4-Gao HTS=122.3*
COc1cccc(N/C=C/C(=O)c2ccc(Cl)cc2)c1,81.5,88.6,65.5,94.6,1,6,.,.,.,.,.,.,
COc1ccc(N2CCN(c3ncnc4c3nnn4Cc3ccccc3Cl)CC2)cc1,106.5,105.3,119.3,102.8,5,15,.,.,.,.,.,.,
Cc1cccc(-c2cc3nc(C)c(C)c(NCCCn4ccnc4)n3n2)c1,93.9,82.3,84.2,?,7,.,.,.,.,.,.,.,
O=C(NCc1ccccc1)c1cnsn1,12.6*,24.2*,6.7*,9.6*,1,13,-0.9,103.4,102.0,102.1,102.5,92.8,
